Bioassay records (PubChem)
APP transl inh: APP translation inhibition. SH-SY5Y APP 5'UTR-luciferase reporter, luminescence. AID 1285. inhibition, % at 2 µM. 0.82% of 190,000 active;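 active = inhibition above a set limit, derived from the sample mean plus 3 SD, cut at about 45% in these data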
aSyn UTR inh: MLPCN primary screen, SNCA 5' untranslated region; alpha-synuclein 5'UTR reporter, inhibitor activity; inhibition, % (tested at 7.5 µM); 0.82% of 300,000 active; AID 1813; in the data active = inhibition above about 60%;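 note: H4 neuroglioblastoma cells stably carrying SNCA 5'UTR luciferase fusion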
BaF3 tox: reduces parental Ba/F3 cell viability, JAK2V617F counter-screen; CellTiter-Glo ATP luminescence; inhibition, % at 5.6 µM; 1.1% of 220,000 active; AID 1486;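 active = inhibition above a per-campaign cutoff, the mean inhibition of all tested compounds plus 3 SD, cut at about 27% in these data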
IEC-6 cytotox: counter-screen for KLF5 inhibitors: cytotoxicity in IEC-6 cells; IEC-6 cytotoxicity, luminescence viability; inhibition, % at 5 µM; 0.78% of 290,000 active; in the data active = inhibition above about 22%
Ba/F3 V617F tox: reduce viability of Ba/F3 cells dependent on JAK2V617F | Ba/F3 EpoR-JAK2V617F viability, ATP luminescence | inhibition, % at 5.6 µM | 1.1% of 220,000 active;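 active = inhibition above the campaign mean plus 3 SD over all tested compounds, cut at about 24% in these data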;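 note: cytokine-independent growth of Ba/F3 cells driven by EpoR plus mutant JAK2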
KLF5 inhibitor: inhibitors of KLF5 expression | AID 1700 | 0.23% of 290,000 active | DLD-1 KLF5 promoter-luciferase reporter, luminescence | inhibition, % at 5 µM;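 active = inhibition above a per-plate limit of that plate's mean compound inhibition plus 3 SD, cut at about 60% in these data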;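 note: higher means less KLF5 promoter-driven luciferase light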
Hits are given with their value; – = inactive; · = no result given. The list is not random: actives were taken first. Their share in the collection is about 2.1%.

SMILES | APP transl inh | aSyn UTR inh | BaF3 tox | IEC-6 cytotox | Ba/F3 V617F tox | KLF5 inhibitor
CC(=O)N1CCc2cc(S(=O)(=O)NCC(=O)NCc3ccc(F)cc3)ccc21 | · | – | · | – | · | –
Cn1c(=O)c(-c2cc(Br)ccc2N)nc2ccccc21 | – | – | 46 | – | 40 | –
N#CC(c1cccc(Cl)c1)c1ccc2c(C(F)(F)F)cc(C(F)(F)F)nc2n1 (configuration not stated) | – | 97 | – | – | – | –
COc1ccc(S(=O)(=O)N2c3ccccc3OCC2c2ccccc2)cc1 (configuration not stated) | · | – | – | – | – | –
NNC(=O)c1[nH]c2ccc(Cl)cc2c1-c1ccccc1 | · | 77 | – | – | – | –
CN=c1scc(-c2ccc(F)cc2)n1/N=C/c1ccc(O)c(O)c1 | – | · | 36.1 | – | 97.8 | –
OC1(c2cccs2)CN(c2ccc(Cl)cc2)C2=[N+]1CCCS2 (configuration not stated) | – | – | – | – | – | –
O=C(CCC1CCCCC1)Nc1ccccc1O | – | – | – | – | – | –
Cc1ccc(CSc2nnc(SCC(=O)N/N=C/c3c[nH]c4ccccc34)s2)cc1 | – | – | – | – | – | –
O=C(NCc1n[nH]c(=O)c2ccccc12)C1CC(=O)N(c2ccc(Cl)cc2)C1 (configuration not stated) | · | – | · | · | · | ·
COc1ccc(C(C)NCCC(c2ccc(OC(C)C)cc2)c2ccccc2OC)cc1 (configuration not stated) | · | 93 | · | – | · | –
COCCCN(C(=O)CCOc1ccc(C)cc1)c1c(N)n(Cc2ccccc2)c(=O)[nH]c1=O | · | – | · | · | · | ·
CCOc1ccc(-c2cnc3n2CCC3)cc1 | 46 | – | – | – | – | –
Cc1ccc2c(c1)N(CC(=O)NCCCN1CCOCC1)C(=O)C(C(C)C)O2 (configuration not stated) | · | – | · | · | · | ·
N#Cc1sc2nc(N3CCCCC3)c3c(c2c1N)CCCC3 | – | – | – | – | – | –
Cc1ccc(O)c(NC(=O)CCC2CCCCC2)c1 | – | – | 58.2 | – | 72.8 | –
Cc1cc(OCCN2CCC(Cc3ccccc3)CC2)ccc1[N+](=O)[O-] | · | – | · | – | · | –
O=C1NC(=S)S/C1=C\C=C\c1ccc([N+](=O)[O-])o1 | · | · | – | – | 31 | –
COc1ccc(NC(=O)c2ccco2)cc1NC(=O)c1cccc(F)c1 | · | – | · | – | · | –
CCn1cc(C(=O)NCc2ccco2)c(=O)c2ccc(C)nc21 | · | – | · | – | · | –
Cc1ccc(C(=O)Nc2cc3ccccc3oc2=O)cc1 | 66 | 111 | – | – | – | –
COc1ccc(C(CCNC(C)c2ccccc2)C(C)C)cc1 (configuration not stated) | · | – | – | – | – | –
O=C(CN1CCN(c2ncccn2)CC1)N1CCCc2c1c(=O)oc1ccc(O)cc21 | 72.0 | · | – | – | – | –
Oc1ccc(Br)cc1-c1ccnn1-c1ccccc1 | · | – | · | – | · | –
COCCNC(=O)CN1CCC(NC(=O)c2ccco2)CC1 | – | – | 46 | – | – | –
SMILES | APP transl inh | aSyn UTR inh | BaF3 tox | IEC-6 cytotox | Ba/F3 V617F tox | KLF5 inhibitor
Cc1ccc(NC(=O)c2c(C(F)(F)F)nn(C)c2SCc2cccc(C(F)(F)F)c2)cc1C | · | – | 47.8 | – | 42.5 | –
Cc1onc(-c2ccccc2Cl)c1C(=O)N(C)C1CCCCC1 | – | – | 62 | – | 67 | –
O=C1SCC(c2ccccc2)=NN1Cc1ccccc1 | – | – | 32.4 | – | – | –
Cc1ccc2nc(N=C(N)N)nc(C)c2c1 | – | – | 42 | – | 50 | –
COc1cc(C(=O)Nc2nc3ccccc3[nH]2)cc(OC)c1OC | – | – | – | – | – | –
CC(=O)Nc1cc2nn(-c3ccccc3)nc2cc1Cl | – | – | – | – | – | –
COc1ccccc1C(=O)NC(CCSC)C(=O)NNC(=O)c1ccncc1 (configuration not stated) | · | – | · | · | · | ·
Cc1ccc(N2CC(O)(c3cccs3)[N+]3=C2CCCC3)cc1 (configuration not stated) | – | – | 45 | – | – | –
CC/C(=N\NC(=O)c1ccncc1)C12CC3CC(CC(C3)C1)C2 | 52.5 | – | – | – | – | –
CCOC(=O)C1=C(Cc2ccc(C)cc2)C(=O)c2ccccc2C1=O | – | – | – | – | – | –
